# Experimental data published in PubChem BioAssay (Tox21).
# Values joined by “and” are separate entries in the source; they are usually repeats but may differ in a detail not shown here. Equal entries are not always repeated. Records with an inconclusive call do not appear. A call without a number means that no potency is given here. Unmarked numbers belong to inactive results. Active and inactive are the calls of the source. Unless noted, the call rests on the fitted dose curve; in most records, active means well fitted curve in the direction sought with a large enough effect in the repeat runs; inconclusive means weak or mixed curves; inactive means no such curve, though single readings can be large; an effect the other way counts as inactive or inconclusive.
# Columns and labels:
# [1] = qHTS assay to identify small molecule antagonists of the retinoid acid receptor (RAR) signaling pathway - cell viability counter screen (AID 1159551); further: nearly all actives have a fitted effect of over 35% in size; further: potency means the concentration at half of the fitted maximal effect
# How it was run: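 Cytotoxicity counter screen in C3RL4 cells: 6 h compound exposure with 1 uM retinol (final), viability from cellular ATP by luminescence.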
# [2] = qHTS assay to identify small molecule antagonists of the estrogen related receptor (ERR) signaling pathway from Tox21 library - cell viability counter screen (AID 1224834); further: nearly all actives have a fitted effect of over 30% in size; further: potency means the concentration at half of the fitted maximal effect
# How it was run: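 Cytotoxicity of test substances is gauged in the same ERR cells used for the antagonist screen, after 17.5 h of compound treatment at 37 C, by CellTiter-Fluor fluorescence measured after 30 min.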
# [3] = qHTS assay to identify small molecule antagonists of the estrogen related receptor (ERR) signaling pathway - cell viability counter screen (AID 1224818);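 further: series mostly up to about 46 µM; viability measured after 17.5 h of compound exposure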
# How it was run: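 Cells carrying the ERR pathway reporter were seeded and incubated for 6 hours before compound addition. After a 17.5-hour exposure at 37 C, live-cell protease activity was measured by CellTiter-Fluor fluorescence following 30 minutes of incubation.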
# [4] = qHTS assay to identify small molecule antagonists of the estrogen related receptor signaling pathway with the pleiotropic PPARgamma coactivator (PGC) cell viability counter screen (AID 1224822;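 further: series mostly up to about 46 µM; viability read after 17.5 h compound exposure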)
# How it was run: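 Seed PGC/ERR cells (2,000/well); incubate 6 h at 37 C/5% CO2; pin-transfer compounds in DMSO; incubate 17.5 h at 37 C; add CellTiter-Fluor; after 30 min read fluorescence.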
# [5] = qHTS assay to identify small molecule antagonists of the estrogen related receptor (ERR) signaling pathway (AID 1224819;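 further: luminescence from an ERR-driven luciferase reporter measured with One-Glo reagent; series mostly up to about 46 µM; nearly all actives have a fitted effect of over 50% in size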)
# How it was run: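 Compounds dissolved in DMSO were pin-transferred onto ERR cells that had been plated 6 h earlier, and cells were then incubated 18 h at 37 C; signal was luciferase luminescence via One-Glo.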
# [6] = qHTS assay to identify small molecule agonists of the estrogen related receptor (ERR) signaling pathway (AID 1224820)
# How it was run: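 ERR reporter cell line (from NTP), 2,000 cells/well, incubated 6 h before compound addition, then 18 h at 37 C. Luminescence measured 30 min after One-Glo reagent at room temperature.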
# [7] = tested on: estrogen-related receptor alpha (ERRalpha) with PGC-1alpha coactivator, human; assay: qHTS assay to identify small molecule antagonists of the estrogen related receptor signaling pathway with the pleiotropic PPARgamma coactivator (PGC) (AID 1224821; calls by dose curve;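 further: series mostly up to about 46 µM; lower luminescence signal means antagonism of PGC/ERR signalling; nearly all actives have a fitted effect of over 50% in size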)
# How it was run: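 PGC/ERR reporter cell line, plated 6 h before compound addition, then exposed 18 h at 37 °C. Luciferase activity read by luminescence 30 min after One-Glo addition; decrease indicates antagonism.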
# [8] = qHTS assay to identify small molecule agonists of the estrogen related receptor signaling pathway with the pleiotropic PPARgamma coactivator (PGC) (AID 1224823)
# How it was run: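 PGC/ERR reporter cells seeded 6 h, then exposed to compounds (23 nL in DMSO) for 18 h at 37 C. One-Glo luciferase luminescence read after 30 min at room temperature.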
# [9] = qHTS assay to identify small molecule antagonists of the retinoic acid receptor (RAR) signaling pathway (AID 1159552; further: potency means the concentration at half of the fitted maximal effect; nearly all actives have a fitted effect of over 50% in size)
# How it was run: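 Using a RARE-driven luciferase construct in C3RL4 cells, retinol at 1 uM final provided the agonist stimulus while compounds were co-applied. After 6 hours at 37 C, luminescence was recorded to flag inhibitors of retinol signaling.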
# [10] = qHTS assay to identify small molecule agonists of the retinoic acid receptor (RAR) signaling pathway (AID 1159553); further: potency means the concentration at half of the fitted maximal effect
# How it was run: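 Agonist activity was scored in C3RL4 cells bearing a retinoic acid response element luciferase construct. Cells were treated with compounds for 6 hr at 37 C, and luciferase signal was measured as luminescence.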
smiles,measurement,setting,value
CCCCCCCCC(C)=O,Potency,[1],inactive
same,Potency,[2],inactive
Brc1ccccn1,Potency,[1],inactive
same,Potency,[2],inactive
c1cc(OCC2CO2)cc(OCC2CO2)c1 (centres undefined),Potency,[1],inactive
same,Potency,[2],60.6 µM (active)
NC(=O)C(=O)N/N=C/c1ccc([N+](=O)[O-])o1,Potency,[1],inactive
same,Potency,[2],inactive
CCN(CC)CCCN(c1ccccc1)C1Cc2ccccc2C1,Potency,[1],inactive
same,Potency,[3],inactive
same,Potency,[4],inactive
CCc1cccc(CC)c1NC(=O)C(=O)O,Potency,[1],inactive
same,Potency,[2],inactive
CCCCCCCCCCCCCCNCCO,Potency,[1],inactive
same,Potency,[2],inactive
CC1CNCC(C)O1 (centres undefined),Potency,[1],inactive
same,Potency,[2],inactive
NCCCC(O)(P(=O)(O)O)P(=O)(O)O,Potency,[1],inactive
same,Potency,[2],inactive
O=C(O)CCn1c2c(c3ccccc31)C[C@H](NS(=O)(=O)c1ccc(F)cc1)CC2,Potency,[1],inactive
same,Potency,[2],inactive
CN1[C@@H]2CC[C@H]1CC(OC(=O)C(CO)c1ccccc1)C2 (some centres undefined),Potency,[1],inactive
same,Potency,[2],inactive
Oc1ccc(-c2ccccc2)c(Cl)c1,Potency,[1],inactive
same,Potency,[2],inactive
C=CC(=C)CC/C=C(\C)CCC=C(C)C,"activity change, negative = cytotoxicity",[1],-0.128% [at 19 µM]
same,"viability change, negative = cytotoxic",[2],0.736% [at 19 µM]
CC(C(O)c1ccccc1)N(C)CCOC(c1ccccc1)c1ccccc1 (centres undefined),Potency,[1],inactive
same,Potency,[2],29.8 µM (active)
CC(=O)OC1CCCCC1,Potency,[1],inactive
same,Potency,[2],inactive
C1CC(COCC2CO2)CCC1COCC1CO1 (centres undefined),Potency,[1],inactive
same,Potency,[2],inactive
c1ccc(Sc2ccccc2)cc1,Potency,[1],inactive
same,Potency,[2],inactive
C=C[C@](C)(O)CC[C@@H]1[C@@]2(C)CCCC(C)(C)[C@@H]2CC[C@@]1(C)O,Potency,[1],61.1 µM (active)
same,Potency,[2],61.1 µM (active)
c1cc[nH]c1,Potency,[1],inactive
same,Potency,[2],inactive
CN1[C@@H]2CC[C@@H]1CC(OC(=O)C(CO)c1ccccc1)C2 (some centres undefined),Potency,[1],inactive
same,Potency,[2],inactive
CC(C)OC(=O)c1cc(C(=O)OC(C)C)cc([N+](=O)[O-])c1,Potency,[1],inactive
same,Potency,[3],inactive
same,Potency,[5],inactive
same,outcome,[6],inactive
same,outcome,[7],inactive
same,Potency,[4],inactive
same,outcome,[8],inactive
same,Potency,[2],inactive
CCCCCCCC(C)=O,Potency,[1],inactive
same,Potency,[2],inactive
C[C@@]12C(=O)OC(=O)[C@]1(C)C1CCC2O1,Potency,[1],8.41 µM (active)
same,Potency,[2],6.68 µM (active)
CC(C)(C)c1n[nH]c(=O)n(N)c1=O,Potency,[1],inactive
same,Potency,[2],inactive
C[n+]1c2cc(N)ccc2cc2ccc(N)cc21 (tested in a mixture with another compound),Potency,[9],23.7 µM (active)
Cc1cccc(C)c1NC(=O)CN1CCN(CCCC(c2ccc(F)cc2)c2ccc(F)cc2)CC1,Potency,[9],26.6 µM (active)
CCCCCCCCCCCCOC(=O)c1cc(O)c(O)c(O)c1,Potency,[10],172 nM (active) and 386 nM (active)
same,Potency,[2],60.9 µM (active) and 27.3 µM (active)
